A short description of assay [1]: Quantitative High-Throughput drug screen in 47 multiple myeloma cell lines against the NCATS MIPE library collection: KMS26_JCRB cell viability assay (AID 1918975). Also: nearly all actives have a fitted effect of over 45% in size. In short, it runs like this: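 We plated 500 myeloma cells per well, pinned in MIPE 4.0 compounds, and incubated for 48 hours at 37C. ATP was then quantified with CellTiter-Glo, with DMSO and media-only wells defining 100% and 0%.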

The nature of assay [2]: Quantitative High-Throughput drug screen in 47 multiple myeloma cell lines against the NCATS MIPE library collection: NCIH929_DSMZ cell viability assay (AID 1918978). Also: nearly all actives have a fitted effect of over 35% in size. Put shortly: (§1)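 Cells were exposed to library compounds for 48 hours, after which ATP was measured by CellTiter-Glo. Signal was taken as median relative luminescence units.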
A short description of assay [3]: Quantitative High-Throughput drug screen in 47 multiple myeloma cell lines against the NCATS MIPE library collection: MM1S_ATCC cell viability assay (AID 1918980). Also: nearly all actives have a fitted effect of over 45% in size. In short, it runs like this:
as §1

Assay [4] can be described thus: Quantitative High-Throughput drug screen in 47 multiple myeloma cell lines against the NCATS MIPE library collection: MM1R_ATCC cell viability assay (AID 1918981). Also: nearly all actives have a fitted effect of over 35% in size. Put shortly: as §1
The nature of assay [5]: Quantitative High-Throughput drug screen in 47 multiple myeloma cell lines against the NCATS MIPE library collection: LP1_DSMZ cell viability assay (AID 1918982). Also: nearly all actives have a fitted effect of over 35% in size. In short, it runs like this: as §1
The nature of assay [6]: Quantitative High-Throughput drug screen in 47 multiple myeloma cell lines against the NCATS MIPE library collection: MOLP8_DSMZ cell viability assay (AID 1918977). Also: nearly all actives have a fitted effect of over 45% in size. In short, it runs like this:
as §1

A short description of assay [7]: Quantitative High-Throughput drug screen in 47 multiple myeloma cell lines against the NCATS MIPE library collection: L363_DSMZ cell viability assay (AID 1918984). Also: nearly all actives have a fitted effect of over 40% in size. Put shortly: as §1
A short description of assay [8]: Quantitative High-Throughput drug screen in 47 multiple myeloma cell lines against the NCATS MIPE library collection: KMS28PE_JCRB cell viability assay (AID 1918983). Also: nearly all actives have a fitted effect of over 35% in size. In short, it runs like this:
as §1

Assay [9] can be described thus: Quantitative High-Throughput drug screen in 47 multiple myeloma cell lines against the NCATS MIPE library collection: OCIMY1_PLB cell viability assay (AID 1918979). Also: nearly all actives have a fitted effect of over 35% in size. As to viability: series mostly up to about 46 µM. Put shortly:
as §1

Assay [10] can be described thus: Quantitative High-Throughput drug screen in 47 multiple myeloma cell lines against the NCATS MIPE library collection: MMM1_PLB cell viability assay (AID 1918976). Also: nearly all actives have a fitted effect of over 35% in size. In short, it runs like this: as §1

Inconclusive results are not listed. Unmarked numbers belong to inactive results. The source made the active and inactive calls. Calls follow the shape of the dose curve; as a rule, active = well fitted curve in the direction sought with a large enough effect; inconclusive = small, poorly fitted or top-dose-only effect, or another doubt; inactive = no such curve, though single readings can be large; an effect the other way counts as inactive or inconclusive.
Potency is read from the fitted curve at half-maximal effect.

As to `CC[C@H](CO)Nc1nc(NCc2ccccc2)c2ncn(C(C)C)c2n1`, the Potency in [1] was 33.2 µM (active); in assay [2], 10.5 µM (active); in assay [3], 20.9 µM (active); in assay [4], 26.4 µM (active); in assay [5], 26.4 µM (active).
For the molecule `O=C(O)Cn1nnc(-c2cc(N3CCC(Oc4cc(F)ccc4Br)CC3)no2)n1`, the Potency entry in [1], in [6], in assay [2], in assay [4], in assay [5] and in assay [7] was “inactive” throughout. Moreover, the Potency in assay [3] was 8.33 µM (active).
On to `O=C(C=Cc1cccnc1)NCCCCC1CCN(C(=O)c2ccccc2)CC1`, for which the Potency in [1] is 0.0053 µM (active); in assay [2], 0.0132 µM (active); in assay [3], 0.0296 µM (active); in assay [8], 0.132 µM (active). Also, the Potency result in [6] was “inactive”.
With `Clc1ccc2ncc(-c3cccc(NC4CNC4)n3)n2c1`, the Potency in [1] is 23.5 µM (active); in [6], 14.8 µM (active); in assay [2], 20.9 µM (active); in [9], 20.9 µM (active); in [3], 5.26 µM (active); in assay [4], 16.6 µM (active). Moreover, the Potency in [5] was 16.6 µM (active).
As for `CN(C)c1nc(Cc2ccc(NC(=O)c3ccc4ccccc4c3)cc2)nc(Cl)c1CC(=O)O`, the Potency result in assay [1], in assay [6], in assay [2], in assay [4], in assay [5] and in assay [8] was “inactive” throughout. Besides, the Potency in [3] was 2.96 µM (active).
On to `C1Cc2[nH]nc(-c3nn[nH]n3)c2C1`, for which the Potency result in assay [1], in assay [2], in [3], in assay [4], in assay [5] and in assay [8] was “inactive” each time. Further, the Potency entry in assay [7] is “inactive”.
As to `COc1cc2ncn(-c3cc(OCc4ccccc4C(F)(F)F)c(C(N)=O)s3)c2cc1OC`, the Potency in assay [1] was 18.7 µM (active); in assay [10], 20.9 µM (active); in assay [3], 3.32 µM (active); in assay [4] it was 18.7 µM (active); in [5], 0.935 µM (active); in assay [8], 16.6 µM (active).
Take `Nc1ccc(S(=O)(=O)Nc2ncccn2)cc1`: the Potency result in [1], in assay [6], in assay [9], in assay [3], in assay [4] and in assay [5] was “inactive” each time. The Potency entry in assay [8] is “inactive”.
Take `O=c1[nH]c(=O)n(C2CCCO2)cc1F` (stereo not given): the Potency entry in [1], in assay [2], in assay [9], in assay [5], in assay [8] and in assay [7] was “inactive” throughout.
On to `O=C(C=Cc1c(C(=O)O)[nH]c2cc(Cl)cc(Cl)c12)Nc1ccccc1`, for which the Potency result in assay [1], in assay [2], in assay [3], in [4], in assay [5] and in [8] was “inactive” each time.
Turning to `CCN1CCN(Cc2ccc(-c3cc4c(N[C@H](C)c5ccccc5)ncnc4[nH]3)cc2)CC1`, the Potency was 0.935 µM (active) in assay [1], 18.7 µM (active) in assay [10], 3.32 µM (active) in assay [9] and 0.0235 µM (active) in assay [7].
Take `Cn1c2cc(S(C)=O)sc2c2cnn(Cc3cccc(N)c3)c(=O)c21` (stereo not given): the Potency entry in assay [1], in assay [3], in assay [4] and in [8] was “inactive” in each case. Besides, the Potency in assay [10] is 3.32 µM (active).
As to `O=C(O)[C@H](Cc1c[nH]c2ccccc12)N1C(=O)c2ccccc2C1=O`, the Potency result in assay [1], in assay [6], in assay [9] and in [5] was “inactive” in each case. Further, the figures for the Potency in assay [2] and in [3] were 54 µM (active) and 42.9 µM (active), respectively.
For the molecule `CN1CCN(c2cc(C(=O)Nc3ccc4c(c3)-c3c(c(C(N)=O)nn3-c3ccc(F)cc3)CC4)c(Cl)cn2)CC1`, the Potency in assay [1] was 10.5 µM (active); in assay [6], 26.4 µM (active); in assay [2], 0.743 µM (active); in assay [3], 3.32 µM (active); in assay [5], 23.5 µM (active); in [8], 23.5 µM (active). Also, the Potency in assay [7] was 4.18 µM (active).
Consider `Nc1ccccc1NC(=O)c1ccc(CNc2nccc(-c3cccnc3)n2)cc1`, for which the Potency was 1.32 µM (active) in [1]; 1.18 µM (active) in assay [6]; 3.32 µM (active) in [9]; 0.935 µM (active) in assay [3]; 0.743 µM (active) in assay [4]; 2.09 µM (active) in assay [5]. Moreover, the Potency is 2.96 µM (active) in assay [8] and 1.18 µM (active) in assay [7].
Turning to `Cc1ccc(CN2CCNCC2)cc1NC(=O)CNc1ccc(F)c(F)c1`, the Potency was 16.6 µM (active) in assay [10], 2.64 µM (active) in [3], 26.4 µM (active) in assay [4] and 20.9 µM (active) in [8]. Besides, the Potency result in assay [2] is “inactive”.
As for `C[C@]1(CO)CN(c2cc(C(=O)Nc3ccc4c(c3)-c3c(c(C(N)=O)nn3-c3ccc(F)cc3)CC4)c(Cl)cn2)C[C@@]1(C)CO`, the Potency is 14.8 µM (active) in assay [10], 14.8 µM (active) in assay [3] and 8.33 µM (active) in assay [4]. Further, in assay [9], the Potency result was “inactive”.
As to `CCCNC(=O)Nc1ccc(Oc2ncnc3cc(OC)c(OC)cc23)cc1Cl`, the Potency in assay [10] is 1.66 µM (active); in [3], 20.9 µM (active). Moreover, the Potency result in assay [6], in assay [2], in assay [9], in assay [4], in assay [5] and in assay [8] was “inactive” throughout. In addition, the Potency entry in assay [7] was “inactive”.
Consider `CNc1nccc(-c2cccnc2Oc2cc(C(=O)Nc3cccc(C(F)(F)F)c3)ccc2C)n1`, for which the Potency is 18.7 µM (active) in [10]; 5.26 µM (active) in [2]; 18.7 µM (active) in [3]; 23.5 µM (active) in [5]; 20.9 µM (active) in assay [8]; 14.8 µM (active) in assay [7].
For `C=CC(=O)Nc1cccc(Oc2nc(Nc3ccc(N4CCN(C)CC4)cc3OC)ncc2Cl)c1`, the Potency in assay [1] was 26.4 µM (active); in assay [5], 20.9 µM (active).
On to `COc1ccc2c(OCc3nnc4ccc(-c5ccccc5)nn34)ccnc2c1`, for which the Potency entry in assay [10], in assay [2], in assay [9], in assay [3], in assay [4] and in [5] was “inactive” in each case.
